Data on six compounds can be found in the supplement of paper PMC9694430.

Common to all, as to experiment: thermal shift delta Tm vs DMSO control; higher = stronger stabilization (binding)
Settings in all cases: 12.5 µM; protein concentration 2 µM

One experiment deals with LOC_OS01G57100-cb003. Put shortly:
(§1)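 Heating from 25°C to 95°C at 0.05°C/s, fluorescence was recorded for 19.5 μl wells of 2 μM E. coli-expressed, purified rice kinase domain in 100 mM potassium phosphate pH 7.5, 150 mM NaCl, 10% glycerol and 5 × SYPRO Orange with compound in DMSO. Boltzmann fits gave melting temperatures for this differential scanning fluorimetry assay. The shift reported is the mean of three replicates against the DMSO-only protein.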

The subject of another experiment is LOC_OS01G60330-cb001. An outline of the steps:
as §1

In another experiment the test system is LOC_OS01G60700-cb002. Put shortly: as §1
For another experiment, the system named is LOC_OS01G63280-cb003. An outline of the steps: as §1
The subject of the next experiment is LOC_OS01G67340-cb003. An outline of the steps: as §1
The next experiment concerns LOC_OS01G70970-cb002. An outline of the steps: as §1
For the next experiment, the system named is LOC_OS02G07810-cb001. Put shortly: as §1
The subject of another experiment is LOC_OS02G08530-cb003. An outline of the steps:
as §1

The subject of another experiment is LOC_OS02G14120-cb001. Put shortly:
as §1

For the next experiment, the system named is LOC_OS02G17970-cb001. Put shortly: as §1
In another experiment the test system is LOC_OS02G45750-cb003. An outline of the steps: as §1
The test system of another experiment is LOC_OS02G54510-cb004. An outline of the steps:
as §1

A further experiment concerns LOC_OS03G04050-cb001. Put shortly:
as §1

The test system of a further experiment is LOC_OS03G12390-cb001. Put shortly: as §1
The test system of a further experiment is LOC_OS03G27990-cb004. An outline of the steps: as §1
For a further experiment, the system named is LOC_OS03G50450-cb001. Put shortly: as §1
The next experiment has as its system LOC_OS03G50810-cb003. Put shortly: as §1
A further experiment relates to LOC_OS04G35114-cb001. Put shortly: as §1
Another experiment has as its system T1, LOC_OS04G38480-cb003.
T1 sequence (whole entry): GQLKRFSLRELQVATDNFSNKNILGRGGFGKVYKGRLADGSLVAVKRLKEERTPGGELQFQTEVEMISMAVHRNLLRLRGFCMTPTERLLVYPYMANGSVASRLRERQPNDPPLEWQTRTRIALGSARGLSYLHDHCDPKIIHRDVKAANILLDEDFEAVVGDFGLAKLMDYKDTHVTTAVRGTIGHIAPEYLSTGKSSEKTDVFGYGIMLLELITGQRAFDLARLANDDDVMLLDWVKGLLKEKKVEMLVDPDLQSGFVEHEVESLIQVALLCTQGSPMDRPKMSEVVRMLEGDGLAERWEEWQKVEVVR
An outline of the steps: as §1

The subject of the next experiment is T2, LOC_OS04G41100-cb001.
T2 sequence (whole entry): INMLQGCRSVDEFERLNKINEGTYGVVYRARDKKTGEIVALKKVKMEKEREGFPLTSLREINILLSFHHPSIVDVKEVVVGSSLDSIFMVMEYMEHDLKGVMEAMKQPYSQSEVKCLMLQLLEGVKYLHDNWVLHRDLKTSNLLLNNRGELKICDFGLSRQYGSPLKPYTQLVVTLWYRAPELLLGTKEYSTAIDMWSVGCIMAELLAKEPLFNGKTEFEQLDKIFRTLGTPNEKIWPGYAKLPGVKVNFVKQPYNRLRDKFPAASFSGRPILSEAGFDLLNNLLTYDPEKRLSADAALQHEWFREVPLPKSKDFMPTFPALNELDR
An outline of the steps:
as §1
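Also: purified Escherichia coli-expressed rice kinase domain construct.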

`COc1ccc(CNC(=O)Nc2ncc([N+](=O)[O-])s2)cc1`: the “thermal shift delta Tm” value in the experiment on LOC_OS01G57100-cb003 is 1.87 °C; in the experiment on LOC_OS01G60330-cb001, 0.81 °C; with LOC_OS01G60700-cb002, 1.38 °C; in the experiment on LOC_OS01G63280-cb003 it was 0.15 °C; with LOC_OS01G67340-cb003 it was 0.55 °C; in the experiment on LOC_OS01G70970-cb002 it was 0.54 °C. For the same compound, the “thermal shift delta Tm” value with LOC_OS02G07810-cb001 is 1.25 °C; in the experiment with LOC_OS02G08530-cb003, 1.46 °C; in the experiment with LOC_OS02G14120-cb001 it was -0.24 °C; in the experiment with LOC_OS02G17970-cb001 it was 1.43 °C; with LOC_OS02G45750-cb003, 0.37 °C; in the experiment on LOC_OS02G54510-cb004, -0.05 °C. Moreover, the “thermal shift delta Tm” value stood at 0.67 °C in the experiment on LOC_OS03G04050-cb001; 0.15 °C with LOC_OS03G12390-cb001; 0.48 °C in the experiment with LOC_OS03G27990-cb004; 0.41 °C in the experiment with LOC_OS03G50450-cb001; 0.22 °C in the experiment with LOC_OS03G50810-cb003; 0.93 °C in the experiment on LOC_OS04G35114-cb001. Besides, the “thermal shift delta Tm” value was 1.93 °C in the experiment on LOC_OS04G38480-cb003 and 0.59 °C in the experiment with LOC_OS04G41100-cb001.

Take `CC(C)(O)CNc1ncc(-c2ccnc(Nc3ccnc(Cl)c3)n2)c(CC2CC2)n1`: the “thermal shift delta Tm” value with LOC_OS01G57100-cb003 is 0.99 °C; in the experiment with LOC_OS01G60330-cb001, 1.94 °C; in the experiment with LOC_OS01G60700-cb002, 0.32 °C; in the experiment with LOC_OS01G63280-cb003, -0.09 °C; in the experiment on LOC_OS01G67340-cb003 it was 0.66 °C; in the experiment with LOC_OS01G70970-cb002, 0.37 °C. Besides, the “thermal shift delta Tm” value in the experiment on LOC_OS02G07810-cb001 is 0.23 °C; with LOC_OS02G08530-cb003 it was 0.89 °C; in the experiment with LOC_OS02G14120-cb001, 1.97 °C; in the experiment on LOC_OS02G17970-cb001, -0.17 °C; in the experiment on LOC_OS02G45750-cb003, 2.85 °C; in the experiment on LOC_OS02G54510-cb004, 0.6 °C. Also, the “thermal shift delta Tm” value with LOC_OS03G04050-cb001 is 0.19 °C; with LOC_OS03G12390-cb001 it was -0.18 °C; with LOC_OS03G27990-cb004, 0.11 °C; in the experiment with LOC_OS03G50450-cb001 it was 0.3 °C; with LOC_OS03G50810-cb003, 0.65 °C; in the experiment with LOC_OS04G35114-cb001, 3.2 °C. For the same compound, the “thermal shift delta Tm” value with LOC_OS04G38480-cb003 was 1.45 °C; in the experiment on LOC_OS04G41100-cb001, 0.65 °C.

For the compound `COc1ccc(CCNCc2ccc(OCc3ccc(Cl)nc3)c(OC)c2)cc1OC`, the “thermal shift delta Tm” value is 1.03 °C in the experiment on LOC_OS01G57100-cb003; 0.8 °C in the experiment on LOC_OS01G60330-cb001; 0.19 °C in the experiment on LOC_OS01G60700-cb002; -0.28 °C with LOC_OS01G63280-cb003; 0.24 °C in the experiment with LOC_OS01G67340-cb003; 0.23 °C in the experiment on LOC_OS01G70970-cb002. Besides, the “thermal shift delta Tm” value with LOC_OS02G07810-cb001 is 0.28 °C; in the experiment with LOC_OS02G08530-cb003, 0.56 °C; with LOC_OS02G14120-cb001, 0.14 °C; in the experiment with LOC_OS02G17970-cb001, 0.22 °C; in the experiment on LOC_OS02G45750-cb003, -0.45 °C; with LOC_OS02G54510-cb004, 0 °C. Besides, the “thermal shift delta Tm” value with LOC_OS03G04050-cb001 was 0 °C; in the experiment with LOC_OS03G12390-cb001 it was -0.53 °C; with LOC_OS03G27990-cb004, 0.12 °C; in the experiment with LOC_OS03G50450-cb001 it was -0.17 °C; with LOC_OS03G50810-cb003, 0.18 °C; in the experiment on LOC_OS04G35114-cb001, 0.23 °C. The “thermal shift delta Tm” value in the experiment on LOC_OS04G38480-cb003 turned out to be 0.05 °C; in the experiment with LOC_OS04G41100-cb001 it was 0.41 °C.

Turning to `CCc1cnn2c(NCc3ccc[n+]([O-])c3)cc(N3CCCC[C@H]3CCO)nc12`, the “thermal shift delta Tm” value is 1.62 °C in the experiment on LOC_OS01G57100-cb003; 1.64 °C with LOC_OS01G60330-cb001; 0.78 °C with LOC_OS01G60700-cb002; 0.34 °C in the experiment with LOC_OS01G63280-cb003; -0.24 °C in the experiment with LOC_OS01G67340-cb003; 0.27 °C in the experiment with LOC_OS01G70970-cb002. For the same compound, the “thermal shift delta Tm” value with LOC_OS02G07810-cb001 was 1.17 °C; in the experiment with LOC_OS02G08530-cb003, 0.89 °C; in the experiment with LOC_OS02G14120-cb001, 0.57 °C; in the experiment on LOC_OS02G17970-cb001, 0.96 °C; in the experiment on LOC_OS02G45750-cb003, 0.58 °C; in the experiment on LOC_OS02G54510-cb004, 0.19 °C. For the same compound, the “thermal shift delta Tm” value was determined as 0.27 °C in the experiment on LOC_OS03G04050-cb001; 1.31 °C in the experiment with LOC_OS03G12390-cb001; 0.33 °C in the experiment with LOC_OS03G27990-cb004; 0.63 °C with LOC_OS03G50450-cb001; 0.67 °C in the experiment on LOC_OS03G50810-cb003; 0.57 °C in the experiment with LOC_OS04G35114-cb001. The figures for the “thermal shift delta Tm” value with LOC_OS04G38480-cb003 and in the experiment with LOC_OS04G41100-cb001 were 0.56 °C and 0.68 °C, respectively.

On to `CC(C)(O)CC(=O)NCCn1ccc2ncnc(Nc3ccc(Oc4cccc(C(F)(F)F)c4)c(Cl)c3)c21`, for which the “thermal shift delta Tm” value in the experiment on LOC_OS01G57100-cb003 stood at 2.91 °C; with LOC_OS01G60330-cb001, 5.27 °C; in the experiment on LOC_OS01G60700-cb002 it was 0.11 °C; in the experiment on LOC_OS01G63280-cb003, 1.26 °C; with LOC_OS01G67340-cb003, 1.33 °C; with LOC_OS01G70970-cb002 it was 1.03 °C. In addition, the “thermal shift delta Tm” value in the experiment with LOC_OS02G07810-cb001 is 1.53 °C; in the experiment with LOC_OS02G08530-cb003, 0.93 °C; in the experiment on LOC_OS02G14120-cb001, 1.51 °C; in the experiment on LOC_OS02G17970-cb001, 0.83 °C; in the experiment on LOC_OS02G45750-cb003 it was 0.62 °C; in the experiment on LOC_OS02G54510-cb004, -0.25 °C. In addition, the “thermal shift delta Tm” value with LOC_OS03G04050-cb001 stood at 0.51 °C; in the experiment on LOC_OS03G12390-cb001 it was 1.74 °C; in the experiment with LOC_OS03G27990-cb004 it was 0.47 °C; in the experiment with LOC_OS03G50450-cb001 it was 0.94 °C; with LOC_OS03G50810-cb003, 1.03 °C; in the experiment with LOC_OS04G35114-cb001, 0.12 °C. Besides, the results for the “thermal shift delta Tm” value in the experiment on LOC_OS04G38480-cb003 and in the experiment with LOC_OS04G41100-cb001 were 1.78 °C and 0.52 °C, respectively.

On to `N#C/C(=C\c1ccc(O)c(O)c1)C(=O)NCc1ccccc1` [AG-490 (Tyrphostin B42)], for which the “thermal shift delta Tm” value with LOC_OS01G57100-cb003 was 0.3 °C; with LOC_OS01G60330-cb001, 0.46 °C; in the experiment with LOC_OS01G60700-cb002, 1.9 °C; in the experiment on LOC_OS01G63280-cb003, 0.34 °C; in the experiment on LOC_OS01G67340-cb003, 0.38 °C; in the experiment with LOC_OS01G70970-cb002, 0.32 °C. Further, the “thermal shift delta Tm” value in the experiment on LOC_OS02G07810-cb001 is 1.89 °C; in the experiment on LOC_OS02G08530-cb003, 0.84 °C; in the experiment on LOC_OS02G14120-cb001, -0.01 °C; in the experiment with LOC_OS02G17970-cb001 it was 1.7 °C; with LOC_OS02G45750-cb003, 0.05 °C; in the experiment with LOC_OS02G54510-cb004, 0.41 °C. The “thermal shift delta Tm” value was 0.78 °C in the experiment with LOC_OS03G04050-cb001; 0.12 °C with LOC_OS03G12390-cb001; 0.27 °C in the experiment with LOC_OS03G27990-cb004; -0.29 °C in the experiment on LOC_OS03G50450-cb001; 0.09 °C with LOC_OS03G50810-cb003; -0.45 °C in the experiment on LOC_OS04G35114-cb001. For the same compound, the figures for the “thermal shift delta Tm” value with LOC_OS04G38480-cb003 and with LOC_OS04G41100-cb001 were 0.47 °C and 0.43 °C, respectively.
